The text below walks through data of PubChem BioAssay AID1851 (National Center for Advancing Translational Sciences (NCATS), 2009).

Out of some 16,000 compounds screened, about 4,000 (25%) were called active. About 26% were inconclusive and are not listed. Not all results are given here. Values without a mark were called inactive. The call rests on the fitted dose curve; in most records, active means well fitted curve in the direction sought with a large enough effect; inconclusive means small, poorly fitted or top-dose-only effect, or effect the other way; inactive means no such curve, though single readings can be large or run the other way.

Usually AC50 stands for the concentration giving half of the maximal activity seen.
On the % scale 0 is the no-effect control and ±100 the full control effect.

Cytochrome P450 2C9 (Homo sapiens), sequence (P11712 whole entry, looked up): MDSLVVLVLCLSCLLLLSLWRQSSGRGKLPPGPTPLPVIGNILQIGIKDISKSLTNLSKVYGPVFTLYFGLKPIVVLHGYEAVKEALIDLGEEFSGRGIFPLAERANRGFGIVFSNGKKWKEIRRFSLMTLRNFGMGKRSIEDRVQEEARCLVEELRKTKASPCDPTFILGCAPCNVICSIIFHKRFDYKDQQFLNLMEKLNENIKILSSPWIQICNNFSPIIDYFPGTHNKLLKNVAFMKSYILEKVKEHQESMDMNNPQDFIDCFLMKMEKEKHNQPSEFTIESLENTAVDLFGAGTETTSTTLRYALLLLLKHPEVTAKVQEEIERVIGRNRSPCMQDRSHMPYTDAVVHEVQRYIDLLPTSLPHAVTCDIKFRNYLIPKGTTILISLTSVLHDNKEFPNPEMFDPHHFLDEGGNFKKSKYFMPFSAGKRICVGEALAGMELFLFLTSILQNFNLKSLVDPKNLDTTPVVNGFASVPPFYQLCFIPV

The assay addresses Cytochrome P450 2C9 (Homo sapiens) (UniProt P11712). In words: Cytochrome panel assay with activity outcomes. Particulars: recombinant CYP, pro-luciferin dealkylation, luminescence, p450-cyp2c9; series mostly up to 57.1 µM; activity, negative = inhibition: at the top concentration.
With `CC(C)C(NC(=O)C1CCCCC1)C(=O)NCc1ccccn1` (stereo unspecified), the “activity, negative = inhibition” value was -22.3%.

For the compound `COc1ccccc1-c1nc(N(C)Cc2ccco2)c2ccccc2n1`, the activity, negative = inhibition is -7.62% [at 2.29 µM]. For `Oc1c(Br)cc(Br)cc1CN(Cc1cc(Br)cc(Br)c1O)C1CCCCC1`, the activity, negative = inhibition was -21.2% [at 11.4 µM]. Consider `CN(C)CCNc1oc(COc2ccc(Cl)cc2Cl)nc1C#N`, for which the “activity, negative = inhibition” value is 22.6%.

As to `COC(=O)c1ccc(Oc2nc(N(C)C)nc(N3CCOCC3)n2)cc1`, the “activity, negative = inhibition” value is -44.5%. On the same count and under the same terms, for `CCn1c(CNC(=O)COc2ccc(C(C)C)cc2)nnc1SCC(=O)Nc1cc(F)ccc1C` the value was -17%. For the compound `COC(=O)c1cccc(NC(=O)CCCOc2ccccc2)c1`, the AC50 is 3.16 µM (active). As to `CC(C)OCCCN1CN(S(=O)(=O)c2cccc(Cl)c2)c2nc3ccccc3nc21`, the concentration at half-maximal activity (AC50) was 2.82 µM (active). As to `O=[N+]([O-])c1ccc2nc(-c3ccccc3)n(OCc3ccc(Cl)cc3)c2c1`, the AC50 is 4.47 µM (active). For the compound `COc1ccc(NC(=O)N2CCC3(CC2)CCN(C(=O)c2cccc(F)c2)CC3)cc1`, the “activity, negative = inhibition” value is -15.4%.

For the compound `CC(C)(C)N(NC(=O)Nc1ccccc1)C(=O)c1ccccc1Cl`, the AC50 is 14.1 µM (active).

As to `CO[C@H]1COC(=O)[C@H]2CCCN2C(=O)[C@@H](C)COC(=O)C/C=C\[C@@H]1C`, the activity, negative = inhibition was 7.11% [at 11.4 µM]. Consider `CCC(C)NS(=O)(=O)c1ccc(OCC(=O)Nc2ccc3c(c2)OCCO3)cc1` (stereo unspecified), for which the AC50 is 3.98 µM (active).

With `COc1c2c(nc3ccccc13)O[C@H]([C@@](C)(O)CO)C2`, the activity, negative = inhibition is 6.33% [at 25.6 µM]. Turning to `Cc1ccc(N(Cc2ccccc2)Cc2ccccc2)cc1`, the activity, negative = inhibition is -16.6% [at 11.4 µM]. With `Cc1ccc(SCC(=O)Nc2cccc(NC(=O)c3ccco3)c2)cc1`, the AC50 was 4.47 µM (active). Turning to `CC(C)/C(=N/[N+](C)(C)C)c1ccccc1`, the activity, negative = inhibition is 9.65% [at 11.4 µM].

Consider `Cc1cccc(Cn2ncc(Cl)c(Cl)c2=O)c1`, for which the “activity, negative = inhibition” value was -21.4%. On to `COc1ccc2cc(C#N)c(SCC(=O)NNC(=O)Cc3ccccc3)nc2c1`, for which the “activity, negative = inhibition” value was -16.9%. Still for that read-out and setting: for `COc1cccc2c1OC1(C)CC2/C(=C(\C)O)C(=O)N1` (stereo unspecified) the value was 0.172%; for `CN(C)C(=O)c1ccc(-c2nc(Nc3ccccc3)c3ccccc3n2)cc1`, -13.3% [at 2.29 µM]. With `Cc1c(CCO)c(=O)n(C)n1C(=O)c1ccc(F)cc1`, the “activity, negative = inhibition” value is 55%. On to `c1ccc(-c2ccc(N3CC4(CCNCC4)C3)cc2)cc1`, for which the “activity, negative = inhibition” value was -19.5%.

With `Cc1oc(=O)c(NC(=O)c2ccccc2)cc1C(=O)c1ccccc1`, the AC50 is 12.6 µM (active). Consider `CN1CCN(c2ncnc3ccc(-c4cccc(NS(C)(=O)=O)c4)cc23)CC1`, for which the activity, negative = inhibition was 22.3% [at 2.29 µM]. Still for that read-out and setting: for `O=C(O)[C@@H](O)c1ccc(F)cc1` the value was -3.58% [at 11.4 µM]. Consider `CCOC(=O)c1[nH]c2cc3c(cc2c1NC(=O)CN1CCC2(CC1)OCCO2)OCO3`, for which the “activity, negative = inhibition” value was -24.5%.

Take `O=C(c1ccncc1)N1CCC2(CCN(Cc3nccs3)CC2)CC1`: the “activity, negative = inhibition” value was 2.77%. As to `COC(=O)[C@H](C)[C@H]1C[C@]1(C)[C@H](NC(=O)OCc1ccccc1)c1ccccc1`, the AC50 was 2 µM (active).

With `N#CCSc1nc2cc(C(=O)N3CCCC3)ccc2c(=O)n1Cc1ccccc1`, the AC50 is 3.98 µM (active). Turning to `CCCn1nc2cc(C(=O)NCCCCc3ccccc3)ccc2c1OCC`, the AC50 was 12.6 µM (active). Consider `CCCn1c(CC)nc([N+](=O)[O-])c1S(=O)(=O)c1ccccc1`, for which the “activity, negative = inhibition” value is 5.38%. Take `CCOC(=O)c1sc(NC(=O)CSc2nc(C)cc(C)c2C#N)c(C#N)c1C`: the AC50 was 1 µM (active). Regarding `COc1ccc2[nH]cc(CCNc3ncnc4ccc(-c5ccccc5CN(C)C)cc34)c2c1`, the activity, negative = inhibition is -13.9% [at 2.29 µM]. On the same count and under the same terms, as for `CC(=O)N1c2ccc(S(=O)(=O)CCC(=O)O)cc2CC1C` (stereo unspecified), the figure is -18%. For the compound `C/C(=C\c1ccco1)C1C(C#N)=C(N)Oc2n[nH]c(-c3ccccc3)c21` (stereo unspecified), the AC50 is 0.0891 µM (active). `C[C@@H](c1ccccc1)N1C(=O)[C@H]2[C@H]3[C@H](O)[C@H](O)C/C(=N/OC[C@@H](O)COCc4ccco4)[C@H]3CC[C@@H]2C1=O`: the activity, negative = inhibition is 10.7% [at 11.4 µM].

Take `c1ccc(CCSc2nccn2-c2ccccc2)cc1`: the AC50 was 15.8 µM (active). With `CCn1nc(C)c(NC(=O)/C=C/c2cnn(C)c2C)c1C`, the “activity, negative = inhibition” value is 6.79%.

Regarding `OCCNc1nc2ccccc2[nH]1`, the “activity, negative = inhibition” value was -17.9%.

On to `Cn1c(CCC(=O)Nc2ccc(N3CCOCC3)cc2)nc(=O)c2ccccc21`, for which the “activity, negative = inhibition” value is 13.8%.

For `CC(C)NCCOCCSc1ccc(Cl)cc1`, the “activity, negative = inhibition” value is -5.95%. The same measure, in the same setting: as for `Cc1cc2c(nc1C)CCCCN2C[C@H](C)O/N=C\[C@@H](C)[C@H](OCc1ccccc1)C(C)C`, the figure is -8.65% [at 11.4 µM]; as for `O=C(O)CCC(O)=C1S(=O)(=O)OCCOS1(=O)=O`, 8.09% [at 11.4 µM]. For `Cc1ccccc1Cn1nc(C)c(NC(=O)c2sc3ccccc3c2Cl)c1C`, the AC50 is 7.08 µM (active). On to `COc1ccc(CCN2C(=NC(=O)CCC(=O)O)SC3CS(=O)(=O)CC32)cc1` (stereo unspecified), for which the “activity, negative = inhibition” value was -18.3%.
